Each structure is given as a SMILES string. Calls of active or inactive are those of the source.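 The calls were made as follows: active = relative FRET score above 0.01, or acceptor fluorescence over 30% below the sample-well median; inactive = the rest.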

Protein Rev (Human immunodeficiency virus type 1 group M subtype B (isolate WMJ22)), sequence (P05866 whole entry, looked up): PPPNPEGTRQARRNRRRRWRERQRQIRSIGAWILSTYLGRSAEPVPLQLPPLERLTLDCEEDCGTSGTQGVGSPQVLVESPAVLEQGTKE

The test concerns the target Protein Rev (Human immunodeficiency virus type 1 group M subtype B (isolate WMJ22)) (UniProt P05866). Kind of test: disruptors of Rev peptide-RRE RNA complex – biochemical, FRET, acceptor and relative FRET calls, confirmation (AID 837).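 Also: relative FRET combines rise in Cy5 acceptor with fall in fluorescein donor.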 The note with it: Fl-Rev peptide / Cy5-RRE RNA FRET, 1536-well; at 8 µM.
In the case of `CNCC(O)c1cccc(OC(=O)c2ccccc2C)c1` (stereo not given), the result was inactive.
As for `OC(Cc1ccccc1)(c1ccccc1)C1CN2CCC1CC2` (stereo not given), the entry is “inactive”; as for `Cc1ccc(-c2nc(N(C)C3CCN(C)CC3)c3ccccc3n2)cc1`, “inactive”.
As for `CC1CCC(NCCc2ccc3c(c2)OCO3)CC1` (stereo not given), the entry is “inactive”; as for `CC(NC1CCCCC1)C(O)C12CC3CC(CC(C3)C1)C2` (stereo not given), “inactive”.
As for `c1ccc(C(OCCN2CCNCC2)c2ccccc2)cc1`, the outcome was inactive.
For `COc1ccc(CCNCc2ccc(SC)cc2)cc1` the value was “inactive”; for `COc1ccc(CCC(C)NCCc2ccccc2)cc1` (stereo not given), “inactive”.
For `COc1ccc(CCNC(C)CCc2ccc(OC)cc2)cc1` (stereo not given) the value was “active”; for `CN1C2CCC1CC(OC(=O)c1cc(Cl)cc(Cl)c1)C2` (stereo not given), “inactive”.

Source of the values: PubChem BioAssay AID837 (The Scripps Research Institute Molecular Screening Center, 2007).
